Laboratory results: PubChem BioAssay AID624330 (Southern Research Specialized Biocontainment Screening …, 2012)
Hit rate of the full screen: of about 340,000 compounds, about 2,100 (0.62%) were called active.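 How the source made its calls: active means first-screen hits whose inhibition reached a set limit at any dose in the follow-up dose series; inconclusive means inhibition above the set first-screen limit but never retested; inactive means the rest.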 A selection follows. Potency and affinity values are given separately.

Target: Rac GTPase-activating protein 1 (Homo sapiens) (UniProt Q9H0H5)
Sequence (Q9H0H5 whole entry, looked up): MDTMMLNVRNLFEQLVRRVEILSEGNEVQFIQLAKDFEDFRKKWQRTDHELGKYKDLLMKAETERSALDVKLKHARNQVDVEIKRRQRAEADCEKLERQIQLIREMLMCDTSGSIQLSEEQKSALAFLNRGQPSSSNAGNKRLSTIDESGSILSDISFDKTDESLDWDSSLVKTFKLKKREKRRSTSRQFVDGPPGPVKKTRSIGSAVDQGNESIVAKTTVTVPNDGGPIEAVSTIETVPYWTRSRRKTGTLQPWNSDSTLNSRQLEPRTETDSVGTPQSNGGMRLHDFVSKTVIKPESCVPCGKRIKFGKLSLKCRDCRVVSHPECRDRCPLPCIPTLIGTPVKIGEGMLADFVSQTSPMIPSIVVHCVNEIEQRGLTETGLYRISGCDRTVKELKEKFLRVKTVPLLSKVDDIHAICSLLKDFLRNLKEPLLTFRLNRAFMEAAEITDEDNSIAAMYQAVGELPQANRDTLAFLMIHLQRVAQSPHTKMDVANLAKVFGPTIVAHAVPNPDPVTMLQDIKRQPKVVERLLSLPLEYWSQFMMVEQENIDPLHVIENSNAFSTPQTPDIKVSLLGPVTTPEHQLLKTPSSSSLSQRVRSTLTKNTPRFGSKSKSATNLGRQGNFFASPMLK
Assay: MgcRacGAP GTPase-activating activity inhibitors, confirmation, biochemical, ADP Hunter fluorescence, primary and confirmatory (AID 624330);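 further: fluorescence reports GDP produced by GAP-driven GTP hydrolysis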
Details: MgcRacGAP-stimulated Rac1 GTP hydrolysis, at 30 µM, hits give high values, GST-tagged Rac1 F28L mutant substrate

inhibition, inactive:
COC(=O)c1ccsc1NC(=O)c1ccco1 6.38%
COc1cc(C(=O)COC(=O)c2ccncc2)cc(OC)c1OC 4.46%
Cc1cc(C(=O)C(=O)N(C)C)c(C)n1-c1ccc(Cl)c(Cl)c1 14.3%
CC1CN(C(=O)c2ccc(NS(=O)(=O)c3cccc(Cl)c3)cc2)CC(C)O1 (centres undefined) 5.38%
NS(=O)(=O)c1ccc(N=Cc2c(O)n(-c3nccs3)c(=O)c3ccccc23)cc1 1.11%
Cc1ccc(NC(=O)N/C=C/c2ccco2)c(C)c1 7.78%
CNC(=S)N1CCc2sccc2C1C (centres undefined) 9.43%
N#Cc1c2ccc(OCC(=O)NCc3ccco3)cc2n2ccccc12 8.65%
CCOC(=O)Cc1csc(NC(=O)/C=C/c2ccco2)n1 7.86%
CN(C)c1nc2ccccc2c(N)c1-c1ccccc1 31%
Nc1c2ccccc2nc2ccccc12 12.6%
CC1(C)CC(NC(=O)C2CCC(=O)N(Cc3ccccc3F)C2)CC(C)(C)C1 (centres undefined) 6.51%
Cc1cc(C)c(S(=O)(=O)NC(C)C)c(C)c1-n1cnnn1 4.49%
Cc1cc(C)c(S(N)(=O)=O)c(C)c1-n1cnnn1 1.87%
COc1ccc(-c2nn(-c3ccccc3)cc2/C=N/NC(=S)NC(C)C)cc1OC 7.12%
CCOC(=O)C1CCN(C(=O)c2cc(S(=O)(=O)N3CCCCC3)ccc2C)CC1 -9.49%
CC(C)c1nc(SCC(=O)Nc2ccc(N3CCOCC3)cc2)c2ccccc2n1 9.39%
CN(C)c1ccc(NC(=O)CSc2nc(C3CC3)nc3ccccc23)cc1 -1.11%
COCCn1c(SCC(=O)c2ccc3c(c2)OCCO3)nnc1-c1ccco1 8.82%
O=C1NC(=O)N(c2ccccc2)C1=O 10%
O=C(O)COc1ccccc1/C=N/NC(=O)Cc1ccccc1 9.01%
CC(C)Cc1nc2sc3c(c2c(=O)n1N)CC(C)(C)OC3 -0.31%
Oc1ccc(C[C@H]2CNC(=S)N2CC2CCCN2C[C@H](Cc2ccc(O)cc2)N2C[C@H](Cc3ccccc3)N(CCc3ccccc3)C2=S)cc1 (some centres undefined) 10.5%
Cc1cc2c(cc1S(=O)(=O)N1CC(C)CC(C)C1)OCC(=O)N2 (centres undefined) 1.63%
Cc1c(NC(=O)C(C)OC(=O)/C=C/c2ccccc2)c(=O)n(-c2ccccc2)n1C (centres undefined) 2.8%
COc1cccc(/C=C/C(=O)OC(C)C(=O)Nc2c(C)n(C)n(-c3ccccc3)c2=O)c1 (centres undefined) 1.46%
COc1cc(/C=C/C(=O)OCC(=O)Nc2c(C)n(C)n(-c3ccccc3)c2=O)cc(OC)c1OC -6.63%
COc1cc(/C=C/C(=O)OCC(=O)Nc2c(C)n(C)n(-c3ccccc3)c2=O)ccc1OCC#N 3.82%
CCCCCCn1c(CN2CCN(C)CC2)nc2c1c(=O)n(C)c(=O)n2C 0.38%
CCOC(=O)Cc1csc(NC(=O)CSc2nc(N)c3c(C)c(C)sc3n2)n1 -6.82%
O=C(CSc1nc2ccccc2o1)NCC1CCCO1 (centres undefined) 5.06%
CCC(c1nnnn1Cc1ccc(OC)cc1)N1CCN(c2ccc(OC)cc2)CC1 (centres undefined) 24.3%
Cc1cc2oc(=O)cc(CSc3nc(N)cc(N)n3)c2cc1C(C)C 11.9%
O=C1c2ccccc2[C@@H]2C[C@@H](O)[C@H](Nc3ccccc3)CCN12 8.38%
N#Cc1ccc(N[C@@H]2CCN3C(=O)c4ccccc4[C@@H]3C[C@H]2O)cc1 4.35%
CCC1CCCCN1Cc1ccc(OC)c(C)c1 (centres undefined) 14.3%
Cc1ccc(S(=O)(=O)NCCS(=O)(=O)N2CCN(c3ccccc3)CC2)cc1 -3.13%
N=C(N)SCc1ccc(O)c([N+](=O)[O-])c1 14.6%
CC(C)(c1ccc(O)c([N+](=O)[O-])c1)c1ccc(O)c([N+](=O)[O-])c1 5%
CN(CC(=O)Nc1ccc2c(c1)CCC2)CC(=O)Nc1ccccc1Br 3.47%
Nc1ccc2c(c1)CCC2=O 1.82%
CC(=O)Nc1c(Cl)cc2c(c1Cl)Cc1cc(N)ccc1-2 2.49%
Nc1ccc2c(c1)Cc1cc(Cl)c(Cl)cc1-2 31.7%
CC(=O)Nc1cc2c(cc1Cl)-c1ccccc1C2 0.41%
COc1cc2c(cc1[N+](=O)[O-])-c1ccccc1C2 -0.68%
O=[N+]([O-])c1cc2c(cc1Br)-c1ccccc1C2 3.13%
Nc1ccc2c(c1)Cc1c(F)cccc1-2 19.7%
COc1cc(N)ccc1-c1cc2ccccc2oc1=O 3.42%
O=C(CCc1nc2ccccc2s1)NCc1ccccc1F 3.81%
CCSC1=N/C(=C\c2ccccc2)C(=O)N1 7.65%
C/C(=N/NC(=O)C1CC1(c1ccccc1)c1ccccc1)c1ccco1 (centres undefined) 10.7%
COc1cc2cc(CN(Cc3cccnc3)C(=O)Nc3ccccc3)c(=O)[nH]c2cc1OC 13.6%
CCCCn1c(N)c(N(CCOC)C(=O)CCN2C(=O)C3CC=CCC3C2=O)c(=O)[nH]c1=O (centres undefined) 9.87%
O=C(NCC(=O)N1CCCCCCC1)c1ccc(Cl)c(Cl)c1 16.3%
Nc1c(Cl)cc2c(c1Br)Cc1ccccc1-2 13.1%
CC(=O)Nc1ccc2c(c1Br)Cc1ccccc1-2 2.11%
CC1CN(CC(=O)NC(C)c2ccccc2)CC(C)O1 (centres undefined) 10.1%
COCCNC(=O)CN1CCN(C(c2ccccc2)c2ccccc2)CC1 25.6%
Cc1ccc(NC(=O)CN2CCN(Cc3ccccc3)CC2)cc1F 6.45%
O=C(CN1CCN(C(c2ccccc2)c2ccccc2)CC1)NCc1ccccc1 4.24%
O=C(CN1CCCC1)NC(c1ccccc1)c1ccccc1 23.8%
CC1Cc2ccccc2N1CC(=O)NC(c1ccccc1)c1ccccc1 (centres undefined) -0.83%
O=C(CN1CCCCCC1)NC(c1ccccc1)c1ccccc1 25.4%
O=C(CN1CCN(Cc2ccccc2)CC1)Nc1ccc(Cl)cc1 10.4%
